# Experimental data published in PubChem BioAssay AID1851 (National Center for Advancing Translational Sciences (NCATS), 2009).
# Values joined by “and” are separate entries in the source; they are usually repeats but may differ in a detail not shown here. Identical values can stand only once. The whole screen tested about 16,000 compounds, of which about 2,600 (16%) were called active. Roughly 20% stayed inconclusive and do not appear here. For the sample, actives were picked, then their nearest neighbours and some compounds at random. Unmarked numbers belong to inactive results. The call rests on the fitted dose curve; in most records, active means well fitted curve in the direction sought with a large enough effect; inconclusive means small, poorly fitted or top-dose-only effect, or effect the other way; inactive means no such curve, though single readings can be large or run the other way.
# Target: Cytochrome P450 2D6 (Homo sapiens) (UniProt P10635)
# Assay: Cytochrome panel assay with activity outcomes
# Details: recombinant CYP, pro-luciferin dealkylation, luminescence, p450-cyp2d6; series mostly up to 57.1 µM; activity, negative = inhibition: at the top concentration
# On the % scale 0 is the no-effect control and ±100 the full control effect.
# Cytochrome P450 2D6 (Homo sapiens), sequence (P10635 whole entry, looked up): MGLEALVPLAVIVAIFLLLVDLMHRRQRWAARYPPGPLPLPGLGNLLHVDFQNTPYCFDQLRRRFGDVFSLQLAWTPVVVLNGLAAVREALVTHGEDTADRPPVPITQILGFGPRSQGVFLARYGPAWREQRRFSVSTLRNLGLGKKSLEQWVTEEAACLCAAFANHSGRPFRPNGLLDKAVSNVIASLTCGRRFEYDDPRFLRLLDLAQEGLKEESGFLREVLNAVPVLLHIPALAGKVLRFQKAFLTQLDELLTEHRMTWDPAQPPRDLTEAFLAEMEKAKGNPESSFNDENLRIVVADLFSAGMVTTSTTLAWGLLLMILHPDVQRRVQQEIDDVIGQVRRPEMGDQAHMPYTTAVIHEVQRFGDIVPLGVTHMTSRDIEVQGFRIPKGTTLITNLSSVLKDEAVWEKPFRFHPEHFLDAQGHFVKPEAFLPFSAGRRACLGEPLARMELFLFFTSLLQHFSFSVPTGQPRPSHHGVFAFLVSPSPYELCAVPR
Compound,"activity, negative = inhibition",AC50
C[C@H]1CCCC=CC2C[C@H](O)C[C@@H]2[C@H](O)/C=C\C(=O)O1 (some centres not stated),9.19%,
Cn1cc(C(=O)C(=O)N[C@H]2CN3CCC2CC3)c2ccccc21,,0.0631 µM (active)
O=C(O)c1ccccc1Nc1cccc(C(F)(F)F)c1,-2.93% [at 25.6 µM],
CC[N@+]1(C)CCC[C@@H](OC(=O)C(O)(c2ccccc2)c2ccccc2)C1,,5.01 µM (active)
CC(C)NP(=O)(NC(C)C)OP(=O)(NC(C)C)NC(C)C,10.5%,
CCC12C=CCN3CCC4(c5cc(Br)c(OC)cc5N(C)C4C(O)(C(=O)OC)C1OC(C)=O)C32 (configuration not stated),,2.51 µM (active)
C[C@@H]1O[C@H]1P(=O)(O)O,19.4%,
O=C(Nc1ccc(Cl)cc1C(=O)c1ccccc1Cl)c1ccco1,18.6%,
C1CCc2nnnn2CC1,-0.778% [at 25.6 µM],
C[C@@]12CC[C@H]3[C@@H](CC=C4C[C@H](OS(=O)(=O)O)CC[C@]43C)[C@H]1CCC2=O,9.55%,
Oc1ccc([C@H](O)[C@@H]2CCCCN2)cc1O,15.6% [at 11.4 µM],
O=C(O)[C@@H]1[C@H](C(=O)O)[C@]2(Cl)C(Cl)=C(Cl)[C@@]1(Cl)C2(Cl)Cl,-8.74% [at 11.4 µM],
COc1ccccc1N1CCNCC1,-9.83%,
O=C(O)C(=O)Cc1ccc2c(c1)OCO2,-12.2% [at 11.4 µM],
NC(=O)CN1C[C@@H](O)CC1=O,1.68%,
CCN1CCC2(CC1)NC(CO)(CO)CO2,10.6%,
CN1CCC2(CC1)CCN(C(=O)Oc1ccccc1)CC2,-0.504%,
S=C(Nc1ccc(Cl)cc1)NC1CC2CCCC(C1)N2C1CCCC1 (configuration not stated),,0.501 µM (active)
CC(C)[N+](C)(CCOC(=O)C1c2ccccc2Oc2ccccc21)C(C)C,,31.6 µM (active) and 1.26 µM (active)
CC(=O)Nc1ccccc1C(=O)OCc1ccc(C(=O)c2ccccc2)cc1,0.604%,
CC(C)(C)c1cc(C=C(C#N)C#N)cc(C(C)(C)C)c1O,-11.6%,
CC(=O)O/C(=C1/C[C@H]2[C@@H]3CC=C4C[C@@H](OC(C)=O)CC[C@]4(C)[C@@H]3CC[C@]2(C)C1=O)C(F)(F)F,-5.95% [at 11.4 µM],
CNC[C@H](O)c1ccc(O)cc1,2.97% [at 25.6 µM],

Compound,"activity, negative = inhibition",AC50
CN(C)C(=O)Oc1cccc([N+](C)(C)C)c1,,inactive
CCC1=C(C[C@H]2NCCc3cc(OC)c(OC)cc32)C[C@H]2c3ccccc3CCN2C1,,0.316 µM (active)
COc1cc2c(cc1OC)[C@@]13CCN4C=C5CCO[C@H]6CC(=O)N2[C@@H]1[C@@H]6[C@H]5C[C@H]43,9.01% [at 11.4 µM],
Cc1c([C@@H](C)[C@H]2NC[C@H](C)C[C@@H]2O)ccc2c1C[C@@H]1[C@H]2CC=C2C[C@@H](O)CC[C@@]21C,9.78% [at 11.4 µM],
C(#CCN1CCCC1)CN1CCCC1,9.47% [at 25.6 µM],
COc1cc(CCN)ccc1O,-0.172%,
Clc1ccc(C2=CCC[C@H]3CC[C@@H]2N3)cn1,-1.47%,
Clc1ccccc1-c1cncnc1NCCc1cnc[nH]1,,3.98 µM (active)
COc1ccc(NC(=O)N2CC[C@@]3(CCCN(C(=O)Oc4ccccc4)C3)C2)cc1,,6.31 µM (active)
CO[C@H]1[C@H](O)[C@H](O[C@@H]2[C@H](Oc3cccc4c(O)c5c(=O)oc6ccc(C)c7c(=O)oc(c34)c5c67)O[C@@H](C)[C@H](O)[C@H]2O)O[C@@H](C)[C@@H]1O,19.6% [at 11.4 µM],
Clc1cncc(N2CCNCC2)n1,-5.59%,
CC(=O)[C@@H]1CC[C@@H]2[C@@H]3CC=C4C[C@H](OS(=O)(=O)O)CC[C@@]4(C)[C@H]3CC[C@]21C,-8.1%,
CN(C)CCCNc1c2c(nc3ccc(Cl)cc13)CCCC2,9.14% [at 11.4 µM],
Cc1ccc(C2CC(=O)C(C=NCCN3CCN(C(=O)Cc4ccccc4)CC3)=C(O)C2)cc1 (configuration not stated),-16.3%,
N[C@H](Cc1c[nH]c2ccccc12)P(=O)(O)O,-0.254% [at 11.4 µM],
CC[C@@H]1CN2CCc3cc(OC)c(OC)cc3[C@H]2C[C@@H]1C[C@@H]1NCCc2cc(OC)c(OC)cc21,3.48%,
Cc1ccc2c(c1)N(CCC(=O)N1CCC3(CC1)OCCO3)C(=O)C(C)O2 (configuration not stated),-27.8%,
NC(=O)CI,-9.38%,
CC(=O)[C@@H]1CC[C@H]2[C@H]3CC[C@H]4C[C@@H](O)CC[C@]4(C)[C@@H]3CC[C@]12C,-4.86%,
COc1ccc2c3c([nH]c2c1)C(C)=NCC3,,3.98 µM (active)
Cc1nc2ccccc2c(=O)n1-n1cnnc1,2.1%,
C=CCN1C[C@H](C)N([C@H](c2ccc(C(=O)N(CC)CC)cc2)c2cccc(O)c2)C[C@H]1C,-2.16%,
N#Cc1ccc(CN2CC[C@@]3(CCCN(C(=O)Oc4ccccc4)C3)C2)cc1,,3.16 µM (active)

Compound,"activity, negative = inhibition",AC50
C=CCN1C[C@H](C)N([C@@H](c2ccccc2)c2ccc(C(=O)N(CC)CC)cc2)C[C@H]1C,-15.7%,
COc1ccc(C(=O)OC2C[C@H]3CC[C@@H](C2)N3C)cc1OC (some centres not stated),,1 µM (active)
O=C1c2cc([N+](=O)[O-])ccc2-c2ccc3c4ccc5c6c(ccc(c7ccc1c2c73)c64)C(=O)c1cc([N+](=O)[O-])ccc1-5,-6.4% [at 11.4 µM],
O=NN(Cc1ccc(Cl)cc1)[C@@H](C(=O)O)c1ccccc1,6.33% [at 11.4 µM],
N[C@@H](Cn1cc(I)c(=O)[nH]c1=O)C(=O)O,13.8%,
O=C(CCCC1=NS(=O)(=O)c2ccccc2N1)N1CCC2(CC1)OCCO2,8.08%,
CN1CCN(c2ncc3ncc(=O)n(C)c3n2)CC1,10.1%,
O=P(O)(O)c1ccccc1 (tested in a mixture with another compound),15.2% [at 11.4 µM],
CN1[C@@H]2CC[C@H]1CC(OC(=O)c1cc(Cl)cc(Cl)c1)C2 (some centres not stated),,0.00794 µM (active)
O=C(O)CNC(=O)[C@@H](CS)Cc1ccccc1,8.35%,
CC(C)[N+](C)(CCC(C(N)=O)(c1ccccc1)c1ccccc1)C(C)C,,3.98 µM (active)
O=C(O)CS(=O)(=O)C(c1ccccc1)c1ccccc1,8.36% [at 11.4 µM],
O=C(O)Cc1cnc[nH]1,-2.85%,
CN=C(NC#N)NCCSCc1nc[nH]c1C,,inactive
NC(N)=NCCC[C@H](N)C(=O)O,8.61%,
CCCC[N+]12CCC(CC1)C(C(=O)c1cccs1)C2 (configuration not stated),,0.282 µM (active)
CN(C)[C@H]1C(=O)C(C(N)=O)=C(O)[C@]2(O)C(=O)C3=C(O)c4c(O)cccc4[C@@](C)(O)[C@H]3C[C@@H]12,13.9% [at 25.6 µM],
CN1C(=O)c2ccccc2Sc2ccc(C(=O)N3CCC4(CC3)OCCO4)cc21,13.9%,
Cc1c(C(=O)c2ccc3ccccc3c2)c2cccc3c2n1[C@H](CN1CCOCC1)CO3,,inactive
O=C(c1cc2cc3ccc(Cl)cc3nc2o1)N1CCC2(CC1)OCCO2,-14.3%,
Nc1nnnn1CCO,3.8% [at 11.4 µM],
C[C@H]1CC[C@]2(OC1)O[C@@H]1C[C@@H]3[C@@H]4CC[C@H]5C[C@@H](O)CC[C@]5(C)[C@@H]4CC(=O)[C@@]3(C)[C@H]1[C@@H]2C,3.5% [at 25.6 µM],
N#Cc1ccc(CN2CCCC3(CCN(C(=O)Oc4ccccc4)CC3)C2)cc1,-4.69%,

Compound,"activity, negative = inhibition",AC50
Cc1ncc([N+](=O)[O-])n1CCN=[N+]=[N-],0.431% [at 11.4 µM],
Oc1ccc2c3c1O[C@H]1c4oc5ccccc5c4C[C@]4(O)[C@H](C2)N(CC2CC2)CC[C@@]314,,1.26 µM (active)
C=CCN1C[C@H](C)N([C@H](c2ccc(C(=O)N(CC)CC)cc2)c2cccc(OC)c2)C[C@H]1C,,1.58 µM (active)
C[C@H](Br)C(=O)N[C@H](CO)C(=O)O,5.11% [at 11.4 µM],
O=[N+]([O-])c1cc(-c2ccc([As](=O)(O)O)cc2)ccc1[As](=O)(O)O,14% [at 11.4 µM],
O[Si@](CCCN1CCCCC1)(c1ccc(F)cc1)C1CCCCC1,,0.501 µM (active)
CC(C)CNC(=S)NC1CC2CCCC(C1)N2Cc1ccco1 (configuration not stated),,2 µM (active)
O=[As](O)(O)c1ccc2nc3cc([As](=O)(O)O)ccc3nc2c1,14.5% [at 11.4 µM],
CCCCC/C=C\C/C=C\C/C=C\C/C=C\CCCC(=O)NCC(=O)O,3.86%,
CC(C)[C@@H]1CN[C@H](C(=O)O)[C@@H]1CC(=O)O,3.37%,
C1C[C@@H]2CN(CCCN3CCOCC3)[C@@H](C1)O2,-5.61% [at 11.4 µM],
CCSCC[C@H](N)C(=O)O,2.98% [at 11.4 µM],
COCCNC(=S)NC1CC2CCCC(C1)N2Cc1cccs1 (configuration not stated),,0.398 µM (active)
Oc1cccc2cccnc12,8.63% [at 11.4 µM],
O=C(O)CCCc1ccc(N(CCCl)CCCl)cc1,1.05% [at 25.6 µM],
Cn1c(=O)c2[nH]cnc2n(C)c1=O.[CH2-][C@H](Cc1cccc2cc(C(=O)O)c(=O)oc12)OC.[Hg].[OH-],10.9% [at 11.4 µM],
CC(C)NC(=O)N1CCCC2(CCN(C(=O)Oc3ccccc3)CC2)C1,0.403%,
O=C(c1ccccc1F)c1cn(Cc2ccccc2)c2ccccc12,-20.1%,
C=CCN1C[C@@H](C)N([C@H](c2ccc(C(=O)N(CC)CC)cc2)c2cccc(OC)c2)C[C@H]1C,,31.6 µM (active)
Oc1ccc2[nH]cc(CCCCN3CC=C(c4ccccc4)CC3)c2c1,-0.13%,
Nc1ccccc1O.O.O=C(O)[C@H]1[O][Sb][O][C@H]1C(=O)O,-5.13% [at 11.4 µM],
O=C(NC1CCCCC1)NC1CC2CCC(C1)N2Cc1nnnn1Cc1ccc2c(c1)OCO2 (configuration not stated),,6.31 µM (active)
CC[C@H]1CN2CC[C@@H]1C[C@H]2[C@@H](O)c1ccnc2ccc(OC)cc12,,3.16 µM (active)
